FBW7 act: FBW7 E3 ligase activators, primary screen, biochemical, AlphaScreen, human; 650,000 tested, 0.13% active; AlphaScreen FBW7–phospho-cyclin E peptide binding, activator screen; normalized activity (activation), % at 26.1 µM; F-box/WD repeat-containing protein 7 (Homo sapiens), Q969H0; in the data active = normalized activity above about 1.9%;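 also: purified mutant Fbw7 with reduced substrate affinity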
MITF inh: MITF inhibitors, primary screen, biochemical, AlphaScreen, human | Microphthalmia-associated transcription factor (Homo sapiens), O75030 | AlphaScreen MITF homodimerization, bead proximity signal | inhibition, % at 2.6 µM | 650,000 tested, 0.91% active | AID 1259374, 2018; in the data active = inhibition above about 50%;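 also: 0% = vehicle wells with protein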
GPR151 activ: activators of human GPR151, primary screen, cell-based, PathHunter beta-arrestin, luminescence; 650,000 tested, 1% active; G-protein coupled receptor 151 (Homo sapiens), Q8TDV0; PathHunter beta-arrestin GPR151 cells; activation, % at 11.2 µM; AID 1508602, 2020; in the data active = activation above about 4.9%;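 also: 0% = median of compound wells and 100% = cells with positive control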
Target sequence (Q8TDV0 whole entry, looked up): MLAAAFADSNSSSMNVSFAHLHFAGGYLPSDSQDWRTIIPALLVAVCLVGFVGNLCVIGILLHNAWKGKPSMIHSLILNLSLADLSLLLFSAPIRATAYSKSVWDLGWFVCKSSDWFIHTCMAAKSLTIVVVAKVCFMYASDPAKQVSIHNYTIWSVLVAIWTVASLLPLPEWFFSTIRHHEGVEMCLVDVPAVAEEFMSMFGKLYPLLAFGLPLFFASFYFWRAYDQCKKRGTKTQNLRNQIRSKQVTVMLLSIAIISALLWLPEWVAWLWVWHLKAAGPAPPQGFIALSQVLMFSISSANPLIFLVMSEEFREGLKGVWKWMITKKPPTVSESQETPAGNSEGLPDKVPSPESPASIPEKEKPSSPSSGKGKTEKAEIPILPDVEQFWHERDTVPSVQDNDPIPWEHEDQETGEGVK
TEAD-YAP inh: TEAD-YAP interaction inhibition, primary screen, TEAD-YAP interaction inhibitor project, luminescence, HEK-TIYL cells; inhibition, % at 9.12 µM; AID 1259422, 2018; TEAD-Gal4/YAP UAS-luciferase luminescence; 640,000 tested, 1.4% active; in the data active = inhibition above about 32%;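 also: 0% = median of test compound wells and 100% = reference inhibitor wells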
MITF confirm: MITF inhibitors, retest of hits, confirmation, biochemical, AlphaScreen, triplicate | shares compounds with MITF inh | AlphaScreen MITF homodimerization, biotin/His-MITF beads | inhibition, % at 2.6 µM | 4,700 tested, 16% active;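 active = inhibition above a cutoff derived from the DMSO control wells, cut at about 28% in these data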;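 also: 0% = MITF dimer wells with DMSO only; inhibitors lower the bead chemiluminescence by keeping MITF from dimerizing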
AlphaScreen DR: AlphaScreen optical interference compounds, dose response, counter-screen, biochemical, HTS; shares compounds with MITF inh; AlphaScreen optical interference counterscreen, cell-free; IC50, µM; 480 tested, 6% active; AID 1259373, 2018; call rule not given here
AlphaScreen intf2: AlphaScreen optical interference compounds, counter-screen for MITF inhibitor project, biochemical, triplicate; shares compounds with MITF inh; LysRS AlphaScreen counterscreen, signal interference; inhibition, % at 2.6 µM; 4,700 tested, 7.6% active;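 active = inhibition above a cutoff derived from the DMSO control wells, cut at about 30% in these data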
* = called active by the depositor; / = not tested or not shown. Sampled rows, rich in hits. Any-hit rate of the full collection: about 3.4%.

SMILES | FBW7 act | MITF inh | GPR151 activ | TEAD-YAP inh | MITF confirm | AlphaScreen intf2 | others
CC(=NCCO)c1c(-c2ccccc2)[nH]n(-c2nc3ccccc3s2)c1=O | 0 | -13 | -1 | -7 | / | /
Cc1csc(NC(=O)CSc2ncnc3scc(-c4ccccc4)c23)n1 | 0 | 4 | 0 | 1 | / | /
COc1ccccc1/C=C/CN1CCN(CCOCCO)CC1 | 0 | 54* | 1 | 18 | -2 | -4
O=S(=O)(c1ccc(Cl)s1)N1CCCCCC1 | 0 | -8 | -1 | 5 | / | /
CC(C)C(NS(=O)(=O)c1c(Cl)cccc1Cl)C(=O)O (stereo unspecified) | 0 | 12 | 3 | -10 | / | /
NC(=O)CSc1ncnc2c1nnn2-c1ccc(F)cc1 | 1 | 4 | -1 | -8 | / | /
COCCNCCOc1c(Cl)cc(C)cc1Br | 0 | 64* | 0 | -3 | 11 | 13
Cc1ccc(SCC(=O)Nc2cc(C)ccc2O)cc1 | 1 | 11 | 0 | -5 | / | /
CCc1ccc(CN2CCN(C3CCCC3)CC2)cc1 | 0 | 41 | 0 | 2 | / | /
O=C(/C=C/c1ccccc1[N+](=O)[O-])N1CCCC1 | 0 | -1 | 1 | -3 | / | /
CN(Cc1ccccc1)C(=O)COC(=O)/C=C/c1ccco1 | 0 | 11 | -1 | -5 | / | /
CC(=O)c1cc(CN2CCN(Cc3ccccc3C)C(CCO)C2)cs1 (stereo unspecified) | 0 | 2 | -1 | 12 | / | /
COc1ccc(C2c3[nH]c4ccccc4c3CCN2C(=O)C[n+]2cc(=O)o[nH]2)c(F)c1 (stereo unspecified) | 0 | 0 | -2 | 8 | / | /
COc1cc(CN2CCN(Cc3cccc4ccccc34)CC2)cc(OC)c1 | 0 | 74* | -1 | 9 | -11 | 4
Cc1cc(Cl)ccc1NC(=O)N[C@H]1C[C@H]2C(=O)N[C@@H](CCCCN)C(=O)N2C1 | 0 | 7 | -1 | 18 | / | /
Cc1cc(OCCOCCNCCN)cc(C)c1Cl | 0 | 30 | -1 | 6 | / | /
CC(C)NC(=O)c1cnc(N2CCN(c3ccccn3)CC2)c2ccccc12 | 0 | -7 | 1 | 11 | / | /
CCN(CC)CCN1CC(c2ccccc2)CC1=O (stereo unspecified) | 0 | 58* | 0 | 5 | 17 | 11
CCCCN(C)CCCNC(=O)CSCc1ccccc1Cl | 0 | 76* | -1 | 4 | -2 | -1
COCCNC(=O)c1cnc2scc(C)n2c1=O | 0 | 76* | 1 | 6 | 7 | 7
CCOc1cc(CN2CCN(Cc3ccncc3)CC2)ccc1OC | 0 | 73* | 1 | -3 | 7 | 14
COc1ccc(C(=O)N/N=C(/C)CC(=O)Nc2ccccn2)cc1OC | 1 | 60* | 1 | -4 | 4 | 13
CCOC(=O)c1c(N)n(C(C)CO)c2nc3ccccc3nc12 (stereo unspecified) | 0 | 53* | 0 | 14 | 14 | 15
O=[N+]([O-])c1ccccc1CN1CCN(S(=O)(=O)Cc2ccccc2)CC1 | 1 | 70* | 1 | 12 | 12 | 18
Cc1ccc(CN2CCN(S(=O)(=O)c3ccccc3[N+](=O)[O-])CC2)cc1 | 0 | 58* | 2 | 8 | 12 | 21
SMILES | FBW7 act | MITF inh | GPR151 activ | TEAD-YAP inh | MITF confirm | AlphaScreen intf2 | others
COC(=O)CSc1nc2ccc(N)cc2s1 | 0 | 63* | 1 | 6 | -5 | 14
Cc1ccc(-c2cn3c4ccccc4nc3n2CCCO)cc1 | 0 | 12 | 0 | -16 | / | /
CCc1ccc(CN2CCN(C3CCCCC3)CC2)cc1 | 0 | 62* | 0 | 0 | -1 | -1
COC(=O)c1ccc(NC(=O)C=C(C)C)cc1 | 0 | 7 | 3 | -51 | / | /
CC(C)(C)C(=O)N1CCN(Cc2nc3ccccc3n2Cc2ccccc2)CC1 | 0 | 13 | 1 | -25 | / | /
COc1ccc(CNS(=O)(=O)c2ccc(Br)c3nsnc23)cc1 | 0 | -7 | 1 | 0 | / | /
COC(=O)c1cc2oc(C)cc2n1Cc1nc(-c2cccs2)oc1C | 0 | 5 | -1 | 0 | / | /
O=C(C1c2ccccc2Oc2ccccc21)N1CCCC(c2nc(-c3cccnc3)n[nH]2)C1 (stereo unspecified) | 0 | 62* | 0 | -1 | 7 | 14
CC(=O)OC[C@H]1O[C@H](c2ccc3c(c2)OCO3)C=C[C@@H]1OC(C)=O | 0 | 3 | 0 | / | / | /
CCOCCCNc1nc2ccccc2n2nnnc12 | 0 | 7 | -1 | -15 | / | /
COc1ccc(NC(=O)c2c(C)nc3ccccn23)c(OC)c1 | 0 | 5 | -1 | -17 | / | /
O=C(NC(=S)Nc1ccc2[nH]c(=O)[nH]c2c1)c1ccccc1Cl | 0 | 99* | 0 | -9 | -10 | -3
CC(C)NC(=O)C1CCN(Cc2ccc(Cl)c(Cl)c2)CC1 | 1 | 51* | 0 | -2 | -14 | 1
CSc1cccc(NC(=O)C2C3C=CC4(O3)C2C(=O)N(CCN2CCCCC2C)C4C(=O)NC2CCCC(C)C2C)c1 (stereo unspecified) | 0 | -20 | 2 | -2 | / | /
CCN1CCN(CCOc2ccc3ccccc3c2Br)CC1 | 0 | 60* | 1 | -2 | 14 | 13
CCCCC1CCC(C(=O)Nc2c3c(nn2-c2ccc(F)cc2)CS(=O)(=O)C3)CC1 (stereo unspecified) | 0 | -1 | 3 | -5 | / | /
CCOC(=O)C(=O)NCC1CCCN1S(=O)(=O)c1cccs1 (stereo unspecified) | 0 | 17 | -1 | 2 | / | /
O=C(c1cccc(Cl)c1)N1CCN(C2CCCC2)CC1 | 0 | 53* | 1 | 0 | -3 | -2
CCOc1cc(CN2CCN(Cc3ccccc3C)CC2)ccc1OC | 0 | 52* | 1 | 2 | 2 | 15
CCOC(=O)C1CCN(S(=O)(=O)c2ccc(Cl)cc2OC)CC1 | 0 | 59* | 0 | -6 | 17 | 14
N#Cc1cccc(NC(=O)CSc2nncs2)c1 | 0 | 53* | -1 | -14 | 6 | 11
